Screening data as filed in PubChem.
RXFP1 antagonist = RXFP1 (human) relaxin receptor antagonism; Q9HBX9; activity change, negative = inhibition, % at 57.5 µM; actives 0.59% (n = 350,000); AID 1259400; HEK293-RXFP1, relaxin-stimulated cAMP HTRF, 30 min; active compounds read low;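 active = activity change of -60% or lower, but not beyond a set lower limit; inconclusive = change between -60% and -40%, or beyond the set limit; inactive = change above -40%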; also: % is scaled to controls: 0 for no effect and ±100 for the full control effect
Target sequence (Q9HBX9 whole entry, looked up): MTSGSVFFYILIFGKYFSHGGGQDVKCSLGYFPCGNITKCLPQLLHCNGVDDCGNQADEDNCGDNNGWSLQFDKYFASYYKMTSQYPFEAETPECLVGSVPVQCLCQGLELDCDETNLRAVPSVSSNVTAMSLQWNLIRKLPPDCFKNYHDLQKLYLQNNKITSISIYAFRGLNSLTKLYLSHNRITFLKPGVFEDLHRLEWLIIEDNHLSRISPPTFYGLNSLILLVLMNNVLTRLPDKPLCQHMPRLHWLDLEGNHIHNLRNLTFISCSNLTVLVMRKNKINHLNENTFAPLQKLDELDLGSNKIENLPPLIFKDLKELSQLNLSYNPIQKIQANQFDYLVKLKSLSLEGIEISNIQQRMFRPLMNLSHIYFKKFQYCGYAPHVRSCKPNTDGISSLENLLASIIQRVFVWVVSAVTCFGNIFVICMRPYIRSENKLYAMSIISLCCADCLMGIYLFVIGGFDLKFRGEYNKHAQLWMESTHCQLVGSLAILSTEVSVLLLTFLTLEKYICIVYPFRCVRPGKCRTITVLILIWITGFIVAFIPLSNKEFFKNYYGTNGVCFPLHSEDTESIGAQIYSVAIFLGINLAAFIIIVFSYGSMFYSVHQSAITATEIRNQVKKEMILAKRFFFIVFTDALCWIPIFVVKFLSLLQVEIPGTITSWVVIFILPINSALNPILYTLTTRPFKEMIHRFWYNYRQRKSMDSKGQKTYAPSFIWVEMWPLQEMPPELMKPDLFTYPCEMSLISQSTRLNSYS
TRPV1 agonist = activates the human vanilloid receptor TRPV1. activation, % at 8.33 µM. actives 0.19% (n = 320,000). Q8NER1. TRPV1-expressing cells, Fluo-8 calcium influx, agonist mode; in the data active = activation above about 80%; inconclusive = between about 30% and that limit; also: 0% is about no effect
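Fluo-8 calcium influx in TRPV1-expressing cells, kinetic read (ex 480/em 520 nm). Compound added and read 3 min for agonist activity, followed by capsaicin at EC20 final and 2 min further read for enhancement.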
gsp ag = activates gsp, the McCune-Albright syndrome mutation | AID 624287 | gsp mutant cells, cAMP HTRF, 30 min | Potency, µM (top dose mostly 76.9 µM), inactives show top-dose activation (cAMP increase), hits mostly activators | actives 0.13% (n = 340,000); active = well fitted activation curve with a large enough effect; inconclusive = small, poorly fitted or top-dose-only effect, or another doubt; inactive = no such curve, though single readings can be large or run the other way; cell line not stated here;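 also: phosphodiesterase inhibitor Ro 20-1724 added with compounds to block cAMP breakdown; potency is read from the fitted curve at half-maximal effect; nearly all actives have a fitted effect of over 60% in size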
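Cells stably selected in G418 were plated at 2000/well, grown 16-24 hr, then given compounds in DMSO with the PDE inhibitor […] (300 uM solution added) for 30 min at 37C; cAMP was read by HTRF.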
gsp antagonist = gsp mutant antagonism | gsp-mutant cells, cAMP HTRF, 30 min | Potency, µM (top dose mostly 76.9 µM), for inactives: at the top dose activity change, negative = inhibition, most hits filed as inhibitors | actives 0.4% (n = 340,000) | AID 624288; calls by dose curve; cell line not stated here;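 also: intracellular cAMP measured with PDE inhibitor Ro 20-1724 present during compound exposure; potency is read from the fitted curve at half-maximal effect; % is scaled to controls: 0 for no effect and ±100 for the full control effect; nearly all actives have a fitted effect of over 65% in size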
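HTRF cAMP measurement after 30 min RT detection following 30 min, 37C compound treatment alongside […] (added as 300 uM solution) in G418-selected cells seeded at 2000/well and grown 16–24 h.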
RXFP1 ag = RXFP1 (human) receptor agonism | Potency, µM (doses to about 57.5 µM), without a hit: top-dose activation, most hits filed as activators | Q9HBX9 | HEK293T-RXFP1 cAMP TR-FRET, 30 min; response scale: percent of porcine relaxin response, buffer zero | AID 2676 | actives 0.3% (n = 370,000); active = well fitted activation curve with a large enough effect; inconclusive = small, poorly fitted or top-dose-only effect; also: potency is read from the fitted curve at half-maximal effect; % is scaled to controls: 0 for no effect and ±100 for the full control effect; nearly all actives have a fitted effect of over 60% in size
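Agonist response is measured as cAMP accumulation in an RXFP1-transfected HEK293T line under PDE4 inhibition. Values are scaled between buffer-only and 29 nM porcine relaxin, and EC50s come from standard Hill equation fits.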
TRPV1 PAM = enhances activation of the human vanilloid receptor TRPV1 | Q8NER1 | TRPV1-expressing cells, Fluo-8 calcium influx, capsaicin EC20 potentiation | potentiation, % at 8.33 µM | actives 0.02% (n = 320,000); in the data active = potentiation above about 80%; inconclusive = between about 30% and that limit; also: 0% is about no effect
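TRPV1-expressing cells were cultured overnight at 35.5C and loaded with Fluo-8 calcium dye for 40 to 90 min at room temperature. After a 10 s baseline, compound was added and calcium influx was read kinetically for 3 min (ex 480/em 520 nm).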
An asterisk follows results filed as active; ? = inconclusive; . = no result shown; [ ] = another dose, or the depositor's remark. This is a sample that favours compounds with a hit; in the whole collection about 1.1% have one here.

SMILES	RXFP1 antagonist	TRPV1 agonist	gsp ag	gsp antagonist	RXFP1 ag	TRPV1 PAM
CC(=O)CSc1nc(N)c(C#N)c(-c2cccs2)c1C#N	-11.2	5.1	2.4%	0.3%	3.3%	-3.1
O=C(Cc1ccc(Cl)cc1)NN1C(=O)c2ccccc2C1=O	-0.9	1.8	12.7%	10.9%	-0.2%	-1.0
CS(=O)(=O)c1ccc(S(=O)CC(=O)OCc2ccccc2)c([N+](=O)[O-])c1 (stereo not given)	-108.4*	-0.2	-8.4%[15.4 µM]	?	0.9%	3.5
CN1/C(=C/C(=O)c2ccc(Cl)cc2)Sc2cc3c(cc21)OCO3	-19.2	-2.5	-76.5%	31.6µM*	3.0%	-1.8
Cc1ccc(-c2nnc3ccc(SC(C)C(=O)O)nn23)cc1 (stereo not given)	.	8.0	10µM*	15.0%	?	-9.6
COC(=O)CSc1nc(N2CCOCC2)c2c(c1C#N)CC(C)(C)OC2	-9.7	-5.9	3.5%	-11.0%	-3.3%	-3.5
Cc1ccc(-c2c(C(=O)Nc3ccccc3C)c(C)[nH]c(=S)c2C#N)o1	-1.8	1.1	13.3%[15.4 µM]	17.9%	28.2µM*	-5.3
CNCCCOc1ccc(Cl)cc1C(C)(C)C	-85.2*	1.4	16.5%	21.1%	3.0%	5.9
O=C(NCCc1csc(-c2cccnc2)n1)c1ccc(F)c(F)c1	.	.	.	.	-1.0%	.
COc1ccc(NC(=O)CN(C)CC(=O)N2CCCCCC2)cc1	-89.7*	-4.6	6.0%[15.4 µM]	8.0%	0.0%	29.0
Cn1c(SCC(=O)Nc2ccc(NC(=O)c3ccccc3F)cc2)nnc1-c1ccncc1	3.1	-0.4	5.5%[15.4 µM]	50.1µM*	23.4%	2.8
Cc1ccc(C2=NS(=O)(=O)N(C)C(C(=O)NCc3cccs3)=C2)cc1	-1.8	91.5*	-19.0%	-6.8%	2.3%	7.2
CC(=O)c1ccc(NC(=O)NC2CCCc3ccccc32)cc1 (stereo not given)	3.1	?	18.7%	-25.9%	-0.2%	-3.4
Cc1ccc(Cl)cc1-n1ncc2c(NCCc3ccccc3)ncnc21	-27.5	.	.	.	0.2%	.
Cc1ccc(C)c(NS(=O)(=O)c2ccc3c(c2)CCCN3C(=O)C2CCC2)c1	-63.4*	.	.	.	-0.2%	.
CC/C(=N\NC(=O)c1nnn(-c2nonc2N)c1CN(C)c1ccccc1)c1ccccc1	-102.3*	3.0	-5.3%	1.2%	2.7%	-3.6
CC(=O)Nc1cc(C(=O)N2CCCC2)ccc1S(=O)(=O)c1ccc(C)cc1	-23.7	5.9	-34.3%	-0.8%	0.7%	-4.1
CCOC(=O)c1c(C)[nH]c(C(=O)OCC(=O)N(CC(C)C)C2CCS(=O)(=O)C2)c1C (stereo not given)	-7.7	-4.4	-9.4%	2.6%	0.2%	-1.4
O=C(CCCCCn1c(=S)[nH]c2ccc(N3CCOCC3)cc2c1=O)NCc1ccc(Cl)cc1	-92.4*	-0.6	-1.2%[15.4 µM]	10.4%	14.0%	23.7
CC(C)CS(=O)(=O)c1oc(-c2ccc(F)cc2)nc1S(=O)(=O)c1ccccc1	-81.8*	.	.	.	3.9%	.
NS(=O)(=O)c1cccc(NC(=O)c2cccc(S(=O)(=O)N3CCCCCC3)c2)c1	-31.6	.	0.3%[15.4 µM]	-0.1%	.	.
Cc1cccc(NS(=O)(=O)c2cccc(C(=O)NCC(c3ccco3)N3CCCCC3)c2)c1 (stereo not given)	-30.0	10.6	3.5%[15.4 µM]	-3.6%	-0.8%	-10.6
COc1ccc(CNC(=O)Cn2cnc3c(=O)n(C)c(=O)n(C)c32)cc1	13.8	-6.8	17.8µM*	6.0%	18.5%	13.2
Cc1cccc(N2CCN(C(=O)C3CCN(S(=O)(=O)c4cccc5cccnc45)CC3)CC2C)c1 (stereo not given)	.	.	-81.2%	-26.8%	0.2%	.
CN(CC(=O)Nc1ccccc1Br)C(=O)c1cccnc1Nc1cccc(C(F)(F)F)c1	0.3	18.6	-41.0%	-26.4%	2.9%	0.7
SMILES	RXFP1 antagonist	TRPV1 agonist	gsp ag	gsp antagonist	RXFP1 ag	TRPV1 PAM
Cn1c(=O)c(C(=O)NNC(=O)c2ccccc2Br)c(O)c2ccccc21	?	1.6	8.9%	-24.7%	-2.5%	1.2
O=C(NCc1ccc(Cl)cc1)C1CCCN(c2nc3ccccc3n3cccc23)C1 (stereo not given)	-64.2*	.	.	.	3.2%	.
Cn1cc(S(=O)(=O)N2CCCCC2)cc1C(=O)N1CCN(c2ccccc2F)CC1	.	.	.	.	-2.3%	.
O=C(NCc1ccc2c(c1)OCO2)c1c(-c2ccccc2)sc2ccccc12	.	.	0.4%	-7.4%	.	.
COc1cccc(NC(=O)CN(C)C(=O)CC2CCCC2)c1	-10.8	.	-2.0%[15.4 µM]	10.0%	.	.
CC(CN)(NS(=O)(=O)c1ccccc1)c1ccccc1 (stereo not given)	8.0	4.2	-10.6%[15.4 µM]	3.2%	0.9%	4.7
Cc1ccc(C(=O)O)cc1NC(=O)C1=CSCCO1	-110.2*	1.0	13.4%	-4.4%	0.1%	21.0
O=C(c1ccc(CSc2nc3ccncc3[nH]2)cc1)N1CCN(c2cccc(Cl)c2)CC1	-10.1	-0.9	?	35.5µM*	0.1%	-43.9
CCOc1ccc2c(c1)c(=O)c(S(=O)(=O)c1ccc(CC)cc1)cn2Cc1cccc(Cl)c1	-6.0	.	.	.	-1.9%	.
CN(C)CCN(C(=O)c1ccc2ccccc2c1)c1nc2cc3c(cc2s1)OCCO3	-27.9	1.2	21.1%	-14.5%	1.4%	4.3
CCC(C)S(=O)(=O)c1oc(-c2cccs2)nc1S(=O)(=O)c1ccccc1 (stereo not given)	-78.8*	.	.	.	0.5%	.
COC(=O)Sc1nc(N2CCOCC2)c2c(c1C#N)CC(C)(C)OC2	14.9	?	14.1µM*	14.8%	8.1%	-13.9
Cc1[nH]c2ccccc2c1C(=O)COC(=O)c1nccnc1N	-66.3*	-1.2	31.1%	-9.6%	0.5%	0.0
O=C(Nc1ccccc1Cl)N1CCCN(c2nc(-c3ccccc3)ns2)CC1	-2.2	?	-37.8%	?	4.0%	-3.8
N#CC(C#N)=Cc1ccc(NC(=O)c2ccc(Br)cc2)cc1	-13.9	113.4*	16.9%[15.4 µM]	-21.0%	0.0%	-12.9
Cc1c(C)c2ccc(OCC(=O)c3ccccc3)cc2oc1=O	-1.7	6.2	?	35.5µM*	21.6%	-2.5
CN(CC(=O)Nc1ccc(F)c(F)c1F)C(=O)CCc1nc2sc3c(c2c(=O)[nH]1)CCCC3	-62.9*	-1.4	17.9%[15.4 µM]	-4.9%	3.4%	7.2
CN(C)S(=O)(=O)c1ccc(C(=O)OCC(=O)Nc2cccnc2Cl)cc1	19.7	10.1	11.4%[15.4 µM]	-0.6%	14.1µM*	-10.3
CCOC(=O)Cn1c(=NC(=O)c2nc3ccccc3s2)sc2cc(S(N)(=O)=O)ccc21	-29.7	0.8	-4.0%[15.4 µM]	10µM*	23.6%	0.7
